tim10-1 inh: inhibits growth of tim10-1 mutant yeast | actives 2.2% (n = 330,000) | inhibition, % at 20 µM | S. cerevisiae tim10-1 ts strain growth, BacTiter-Glo, 24 h;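 active = inhibition of at least 40%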;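 also: mutant grown at 25 °C; 0% = DMSO wells with yeast and 100% = wells holding no yeast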
tim23-1 inh: growth inhibitors of tim23-1 mutant yeast; S. cerevisiae tim23-1 growth, BacTiter-Glo luminescence, 24 h; actives 1.3% (n = 330,000); inhibition, % at 20 µM; AID 463212;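 active = growth inhibition of the mutant yeast at or above 50%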;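 also: temperature-sensitive mutant grown at 25 °C; plate controls were DMSO-treated mutant yeast for no effect and medium wells lacking yeast for full effect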
SKKanGAS inh: blocks kanamycin growth of S. pyogenes SKKanGAS strain. BacTiter-Glo, 6 h. actives 1.3% (n = 300,000). AID 1662. inhibition, % at 7.5 µM;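 active = mean replicate score, as percent of positive control median, at least 50; inconclusive = mean below 50 but one replicate at or above 50; inactive = mean and every replicate below 50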;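 also: strain carries kanamycin resistance gene driven by streptokinase promoter and grows in 40 µg/ml kanamycin; loss of luminescence reflects streptokinase promoter inhibition or plain growth inhibition; 0% = median of DMSO wells and 100% = positive control at its reference dose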
PfHsp90 yeast 2: growth inhibition of yeast expressing Plasmodium Hsp90. S. cerevisiae expressing PfHsp90, BacTiter-Glo ATP, 48 h; yeast lacking PDR1 and PDR3 efflux regulators. inhibition, % at 9.4 µM. actives 0.32% (n = 310,000). AID 504621;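 active = every replicate shows inhibition above about 80%, whatever the replicate mean, limit read from the data; inconclusive = mean inhibition reaches the set limit but some replicate falls short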;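 also: 0% = DMSO neutral controls and 100% = 20 µM radicicol positive controls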
Calb FLC: C. albicans growth modulation with fluconazole. C. albicans CaCi-2 (fluconazole-resistant clinical isolate) + fluconazole, Alamar Blue growth, 48 h. growth inhibition, % (test concentration not listed). actives 0.57% (n = 300,000);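 active = growth inhibition above about 58% in most replicates, limit read from the data, passing the limit was not always enough; inconclusive = exactly half the replicates above a set limit; inactive = most replicates below a set limit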;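 also: all wells also contain fluconazole at 8 µg/ml as a sub-toxic cotreatment; 0% = median of DMSO wells and 100% = median of geldanamycin control wells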
TIM10 inh: inhibits growth of TIM10 yeast strain; actives 1.4% (n = 330,000); S. cerevisiae TIM10 strain growth, BacTiter-Glo luminescence, 24 h; inhibition, % at 10 µM;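 active = inhibition of 40% or more at the single tested concentration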;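 also: wild-type TIM10 isogenic control strain grown at permissive 25 °C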
An asterisk follows results filed as active; ? = inconclusive; . = no result shown. Sampled rows, rich in hits. Any-hit rate of the full collection: about 4.7%.

SMILES | tim10-1 inh | tim23-1 inh | SKKanGAS inh | PfHsp90 yeast 2 | Calb FLC | TIM10 inh
CCCOC(=O)c1ccc(Oc2cn[nH]c2-c2ccc(OCC(=O)NN)cc2O)cc1 | -82 | -40 | 83* | 14 | 3 | -15
Cc1ccc(F)c(NC(=O)/C(C#N)=C(\O)c2ccc(C(C)(C)C)cc2)c1 | 19 | 18 | 59* | -1 | 47 | 30
CCOC(=O)C1=C(C)N=c2s/c(=C\c3ccc(O)c([N+](=O)[O-])c3)c(=O)n2C1c1ccccc1OC (stereo unspecified) | 7 | 30 | 58* | -27 | 45 | 13
CC(=O)c1sc(NS(=O)(=O)c2ccc(C)cc2)nc1-c1ccccc1 | 12 | 12 | 17 | -18 | 49 | -8
COCCNC(=O)/C(C#N)=C/c1ccc(OC(=O)c2cccs2)c(OC)c1 | . | . | -9 | -38 | 11 | .
O=C(COc1ccccc1)NCC(=O)N1CCCC(C(F)(F)F)C1 (stereo unspecified) | . | . | . | -32 | . | .
O=[N+]([O-])c1cc(Cc2ccccc2)cc(C=Nc2ccc(N3CCOCC3)cc2)c1O | . | . | 11 | 106* | -8 | .
O=C(Nc1ccc(-c2csc(Nc3ccccc3)n2)cc1)c1cccc(C(F)(F)F)c1 | 22 | 28 | 65* | -20 | 12 | 21
CCOC(=O)C1=C(COC(=O)c2ccco2)NC(=O)NC1CC (stereo unspecified) | 6 | 3 | . | -11 | . | 11
Cc1onc(-c2ccccc2)c1C(=O)NNC(=S)NC(=O)c1ccc(Cl)cc1Cl | 13 | -1 | 80* | -23 | 1 | 29
c1cn2c(NC3CCCCC3)c(-c3ccc(SC4CCCCC4)cc3)nc2cn1 | 6 | -3 | 89* | -14 | 8 | -1
Cn1c(=S)[nH]c2sc3c(c2c1=O)CCC(C(C)(C)C)C3 (stereo unspecified) | 32 | 18 | 79* | -10 | 0 | 5
CC(=O)Nc1ccc(S(=O)(=O)NCCC(=O)OCc2ccc([N+](=O)[O-])cc2)cc1 | -1 | 5 | 10 | 10 | 2 | 1
N#Cc1c(-c2ccccc2)nc(SCC(=O)N2c3ccccc3Sc3ccccc32)[nH]c1=O | 2 | 18 | 73* | -13 | 2 | 15
Cc1nn(CC(=O)NC2(C)CCS(=O)(=O)C2)c(C)c1S(=O)(=O)N(C)C (stereo unspecified) | -13 | -2 | . | -4 | . | 10
Cc1nc(C(F)(F)F)c(C(=O)O)cc1-c1nc(-c2ccccc2)cs1 | 23 | 0 | 4 | -1 | 9 | 2
O=C(NC(=S)Nc1ccc2c(c1)OCO2)c1ccccc1 | -4 | 12 | 3 | -6 | -1 | 18
CC(C)OC(=O)c1ccc(NCc2cc(O)ccc2O)cc1 | . | . | . | 87* | . | .
Cc1onc(-c2c(F)cccc2Cl)c1C(=O)N(C)C1CCCCC1 | 19 | 24 | -3 | 15 | -8 | 6
CC(C)c1nnc(NC(=O)c2c(O)c3cccc4c3n(c2=O)CCC4)s1 | -9 | 8 | 90* | 24 | 19 | 2
CC1(C(=O)NC(=S)N(CCC#N)c2ccccc2)CC1(Cl)Cl (stereo unspecified) | 13 | -1 | 2 | . | -1 | 3
CCC(=O)O[C@@H]1CC(=O)O[C@H](C)CC=CC=C[C@@H](O)[C@H](C)C[C@H](CC=O)[C@H](O[C@H]2O[C@H](C)[C@@H](O[C@H]3C[C@@](C)(O)[C@@H](OC(=O)CC)[C@H](C)O3)[C@H](N(C)C)[C@H]2O)[C@H]1OC | . | . | 110* | . | . | .
CC(C)(C)c1cc[n+](C2=C([O-])c3ccccc3C(=O)/C2=N\S(=O)(=O)c2ccccc2)cc1 | 0 | -4 | 86* | . | 7 | 21
COc1ccc(C2=CC(=O)CCC2)cc1 | 7 | 8 | -2 | 0 | -10 | 8
Cc1cc(NC(=O)CN2C(=O)c3ccccc3C2=O)no1 | 7 | 3 | 50* | 5 | -8 | 10
SMILES | tim10-1 inh | tim23-1 inh | SKKanGAS inh | PfHsp90 yeast 2 | Calb FLC | TIM10 inh
CCOC(=O)c1c(-c2ccccc2)oc2ccc(OCC(O)CN(C)C)cc12 (stereo unspecified) | 29 | 23 | -5 | 26 | 94* | 27
CC(C)c1ccc2nc3sc(C(=O)N4CCc5ccccc5C4)c(N)c3cc2c1 | 22 | 24 | 54* | 12 | 6 | 22
O=C(NNC(=S)NC(=O)c1ccco1)c1ccc(NC(=O)c2ccccc2)cc1 | 21 | 17 | 61* | 9 | -13 | 8
Cc1ccc(NC(=O)c2nc[nH]c2C(=O)N[C@@H](C)c2ccccc2)cc1 | 36 | 48 | 66* | . | 10 | 31
O=C(C#Cc1ccccc1)Nc1ccc(F)cc1 | 9 | 29 | -2 | -25 | -10 | 15
CC(CNc1nc2ccccc2n2cnnc12)c1ccccc1 (stereo unspecified) | 0 | 44 | -5 | -1 | -2 | -19
CCOC(=O)C(=NC1CCS(=O)(=O)C1)NNc1ccccc1Cl (stereo unspecified) | -68 | -14 | 1 | 40 | -9 | -80
CCCCC1SC(N)=NC1=O (stereo unspecified) | . | . | . | 27 | . | .
CCCNc1nc(N)nc(-c2cc(Cl)ccc2OC)n1 | 12 | 23 | -2 | -1 | -12 | -1
COc1cc(/C=C2\SC(=S)N(NS(=O)(=O)c3ccc(C)cc3)C2=O)cc(OC)c1OC | 9 | 27 | 27 | -32 | 38 | 12
CCOc1cccc(-c2c(C(=O)N/N=C(\C)c3ccccn3)nnn2-c2nonc2N)c1 | . | . | 32 | 4 | 82* | .
Cc1cc(C(=O)CSc2nc(N)cc(N)n2)c(C)n1C1CC1 | 19 | 12 | 1 | -6 | -12 | 1
CCCC(C)NC(=O)c1cc(S(=O)(=O)N2CCCCCC2)ccc1OC (stereo unspecified) | 8 | 14 | . | . | . | -2
OCC1(Cc2ccccc2F)CCCN(Cc2c(F)ccc(F)c2F)C1 (stereo unspecified) | -3 | 16 | 12 | 37 | -7 | -3
COc1cccc(NC(=O)Nc2nc(SC(C)(C)C)ns2)c1 | 18 | 26 | 55* | 9 | 3 | 22
CCCCn1c(N)c(N(CC(C)C)C(=O)c2cccs2)c(=O)[nH]c1=O | 19 | -3 | -2 | 12 | 1 | 1
Cc1nc2c(-c3ccc(Cl)cc3)c(C)[nH]n2c(=O)c1Cc1ccccc1 | 5 | 20 | 99* | -16 | -4 | -1
O=C(O)COc1ccccc1C(Nc1cccnc1)c1cc(Cl)c2cccnc2c1O (stereo unspecified) | -1 | 10 | 2 | 5 | 100* | 22
COc1ccc(CC(=O)Nc2ccc(N3CCCC3)c(C)c2)cc1 | -6 | 1 | 5 | 16 | 9 | -37
COc1cccc(/C=C2\CCc3ccccc3C2=O)c1 | 28 | 38 | 26 | -6 | 5 | 10
CCOc1cc(CNc2cccc3[nH]c(C)nc23)ccc1OC | 9 | 16 | 2 | 6 | 2 | 20
Cc1nn(S(=O)(=O)c2ccccc2)c(C)c1S(=O)(=O)N1CCOCC1 | 0 | 0 | 3 | 1 | -6 | 4
Cc1cccc(CC(Cc2nc3ccccc3[nH]2)c2nc3ccccc3[nH]2)c1 (stereo unspecified) | -8 | -1 | 61* | -8 | -1 | 14

Screening results from PubChem.
